Compounds with a hit are over-represented: about 2.2% of the library has one in this group of screens.
VLA-4 inh – inhibition in a human VLA-4 binding assay. P13612. VLA-4 expressing cells, ligand binding flow cytometry. inhibition, % (about 7 µM as worked out from the volumes in the protocol). hit rate 0.2% among 330,000; in the data active = inhibition above about 50%
MEKK3 PB1 HTS – modulators (inhibitors or enhancers) of MEK5 binding to human MEKK3 PB1 domain. Q99759. AID 1529. bead-based flow cytometry, Alexa488-MEK5 binding to MEKK3; actives lie on both sides; 0 = blocked by unlabeled MEK5, 100 = vehicle. binding response (% of control), % at 10 µM. hit rate 1.4% among 290,000;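 active = binding response more than 3 SD above or below the average of its plate-row segment, actives on both sides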;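 note: Alexa488 bead fluorescence after subtracting the streptavidin-only scavenger bead signal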
Target sequence (Q99759 whole entry, looked up, the tested form may be a part): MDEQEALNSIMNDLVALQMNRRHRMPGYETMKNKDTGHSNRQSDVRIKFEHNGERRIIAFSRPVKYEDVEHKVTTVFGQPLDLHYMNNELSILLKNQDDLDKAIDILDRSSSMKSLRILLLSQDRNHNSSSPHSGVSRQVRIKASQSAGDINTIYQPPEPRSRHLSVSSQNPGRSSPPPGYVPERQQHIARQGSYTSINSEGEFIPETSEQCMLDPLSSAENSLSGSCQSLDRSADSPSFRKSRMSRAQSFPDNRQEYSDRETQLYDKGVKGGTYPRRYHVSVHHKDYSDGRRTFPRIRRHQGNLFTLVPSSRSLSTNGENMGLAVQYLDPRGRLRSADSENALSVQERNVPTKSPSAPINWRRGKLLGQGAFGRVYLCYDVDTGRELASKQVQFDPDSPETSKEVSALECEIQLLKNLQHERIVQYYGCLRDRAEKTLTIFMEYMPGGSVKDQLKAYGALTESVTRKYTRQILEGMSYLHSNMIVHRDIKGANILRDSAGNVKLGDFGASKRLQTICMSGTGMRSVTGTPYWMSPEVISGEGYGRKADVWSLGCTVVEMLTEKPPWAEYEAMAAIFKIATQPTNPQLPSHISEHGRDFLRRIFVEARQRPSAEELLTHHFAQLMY
MEKK2wt PB1 HTS – raises or lowers MEK5 binding to wildtype human MEKK2 PB1 domain; Q9Y2U5; bead flow cytometry, Alexa488-MEK5 binding to MEKK2 WT; actives lie on both sides; binding response (% of control), % at 10 µM; hit rate 1.1% among 290,000; AID 1531; in the data active = binding response below about 67% or above about 130%
MEKK2mut PB1 HTS – signal of MEK5 binding to mutant human MEKK2 PB1 domain. bead flow cytometry, Alexa488-MEK5 binding to MEKK2 mutant. percent response, % at 10 µM. hit rate 0.35% among 290,000. AID 1530; in the data active = percent response above about 24%, passing the limit was not always enough
MEKK2wt confirm – raises or lowers MEK5 binding to wildtype human MEKK2, retest; shares compounds with MEKK3 PB1 HTS; bead flow cytometry, Alexa488-MEK5 binding to MEKK2 WT; actives lie on both sides; binding response (% of control), % at 10 µM; hit rate 2.4% among 5,900; AID 1892; in the data active = binding response below about 16% or above about 210%; inactive = in between
MEKK2mut-MEK5 – signal of MEK5 binding to mutant human MEKK2, retest. shares compounds with MEKK3 PB1 HTS. hit rate 2% among 5,900. percent response, % at 10 µM. bead flow cytometry, Alexa488-MEK5 binding to MEKK2 mutant; in the data active = percent response mostly above about 71%, no sharp cut-off; inactive = mostly below about 38%;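 note: higher means compound restores mutant binding toward wildtype level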
MEKK3 confirm – confirmation of inhibitors of MEK5 binding to human MEKK3; shares compounds with MEKK3 PB1 HTS; AID 1894; hit rate 1.8% among 5,900; binding response (% of control), % at 10 µM; bead flow cytometry, Alexa488-MEK5 binding to MEKK3; hits give low values;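 active = binding response below 72% of control, or above a set upper limit, though filed actives all read lower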;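 note: 100% = DMSO only wells and 0% = binding blocked by excess unlabeled MEK5; lower values mean stronger disruption of MEK5 binding to MEKK3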
* hit, by the source's call; ! = not active in a repeat; [ ] = remark or other dose.

How did COC(=O)[C@H](CC(C)C)NS(=O)(=O)N[C@@H](CC(C)C)C(=O)OC do in these assays?
VLA-4 inh: -4

Results for c1ccc2oc(NC3=NCN(C4CCCCC4)CN3)nc2c1 ?
VLA-4 inh: -11; MEKK3 PB1 HTS: 98; MEKK2wt PB1 HTS: 93; MEKK2mut PB1 HTS: 4

What do the screens show for `COc1ccccc1NS(=O)(=O)c1cc([N+](=O)[O-])ccc1N/N=C/c1sc(N2CCOCC2)nc1-c1ccccc1`?
VLA-4 inh: inactive; MEKK3 PB1 HTS: 81; MEKK2wt PB1 HTS: 65; MEKK2mut PB1 HTS: 205*; MEKK2wt confirm: 85; MEKK2mut-MEK5: -10; MEKK3 confirm: 94

How did C[C@@H](CN1C2=NC[C@H](C)N2C[C@H]1Cc1ccc(O)cc1)NC(=O)CCC1CCCCC1 do in these assays?
VLA-4 inh: 13; MEKK3 PB1 HTS: 103; MEKK2wt PB1 HTS: 120; MEKK2mut PB1 HTS: 15

Results for COCCCNC(=O)c1ccc2c3c(onc13)-c1ccccc1C2=O ?
VLA-4 inh: -161; MEKK3 PB1 HTS: 96; MEKK2wt PB1 HTS: 92; MEKK2mut PB1 HTS: -8

How did O=C(Cc1cccs1)NCCSc1c(-c2ccc(Cl)cc2)[nH]c2ccccc12 do in these assays?
VLA-4 inh: 8; MEKK3 PB1 HTS: 1.0*[inhibitor]; MEKK2wt PB1 HTS: 2.0*[inhibitor]; MEKK2mut PB1 HTS: -14; MEKK2wt confirm: 118; MEKK2mut-MEK5: 5; MEKK3 confirm: 107

How did O=C(C[C@@H]1C/C=C\CC[C@@H](Cc2ccc(F)cc2)C(=O)OC[C@@H](Cc2ccccc2)NC1=O)NCCO do in these assays?
VLA-4 inh: -20

What do the screens show for `COc1ccc(CNC(=O)COC(=O)CCN2C(=O)C3CC=CCC3C2=O)cc1OC` (centres undefined)?
VLA-4 inh: 4

How did COC(=O)C1CN(C(=O)COc2ccc(C)cc2)c2ccccc2O1 (centres undefined) do in these assays?
VLA-4 inh: 5; MEKK3 PB1 HTS: 100; MEKK2wt PB1 HTS: 100; MEKK2mut PB1 HTS: 0

How did CCN(CCn1cccn1)C(=O)CCc1nnc(CCCc2ccccc2)o1 do in these assays?
VLA-4 inh: 0; MEKK3 PB1 HTS: 131*; MEKK2wt PB1 HTS: 151*; MEKK2mut PB1 HTS: active; MEKK2wt confirm: 101; MEKK2mut-MEK5: 14; MEKK3 confirm: 102

Results for COc1ccccc1CCNC(=O)CC1C(=O)NCCN1CCCc1ccccc1 (centres undefined) ?
VLA-4 inh: -1; MEKK3 PB1 HTS: 109; MEKK2wt PB1 HTS: 138*; MEKK2mut PB1 HTS: 26*; MEKK2wt confirm: 113; MEKK2mut-MEK5: 6; MEKK3 confirm: 101

What do the screens show for `O=S(=O)(c1cccc2nsnc12)N1CCN(c2ccccc2F)CC1`?
VLA-4 inh: 10; MEKK3 PB1 HTS: 82; MEKK2wt PB1 HTS: 87; MEKK2mut PB1 HTS: -6

What do the screens show for `CN(C(=O)c1ccc(NC(=O)Cc2ccc([N+](=O)[O-])cc2)cc1)C1CC1`?
VLA-4 inh: -5

What do the screens show for `COc1ccc(Nc2nc(N3CCCCC3)c3ccccc3n2)cc1`?
VLA-4 inh: -6; MEKK3 PB1 HTS: 106; MEKK2wt PB1 HTS: 136*; MEKK2mut PB1 HTS: 14; MEKK2wt confirm: 158; MEKK2mut-MEK5: 36; MEKK3 confirm: 112

What do the screens show for `COc1ccc(CCNC(=O)CSc2ccc(-c3ccccc3)nn2)cc1`?
VLA-4 inh: 3; MEKK3 PB1 HTS: 131*; MEKK2wt PB1 HTS: 104; MEKK2mut PB1 HTS: 0; MEKK2wt confirm: 99; MEKK2mut-MEK5: -12; MEKK3 confirm: 97

Results for O=[N+]([O-])c1ccc(/C=C/C2=NN(c3ccccc3)C(c3ccco3)C2)o1 (centres undefined) ?
MEKK3 PB1 HTS: 15*[inhibitor]; MEKK2mut PB1 HTS: 44; MEKK2wt confirm: 29; MEKK2mut-MEK5: -52; MEKK3 confirm: 20*

Results for CCS(=O)(=O)c1ccc2oc(SCC(=O)N3CCCCC3)nc2c1 ?
VLA-4 inh: 8; MEKK3 PB1 HTS: 48*[inhibitor]; MEKK2wt PB1 HTS: 67; MEKK2mut PB1 HTS: -14; MEKK2wt confirm: 107; MEKK2mut-MEK5: 3; MEKK3 confirm: 106

How did O=C(Cn1cnc2ccccc21)N/N=C/c1ccccc1[N+](=O)[O-] do in these assays?
VLA-4 inh: -18; MEKK3 PB1 HTS: 138*; MEKK2wt PB1 HTS: 105; MEKK2mut PB1 HTS: 0; MEKK2wt confirm: 99; MEKK2mut-MEK5: 0; MEKK3 confirm: 97

How did CCn1cc(CCC(=O)NC2CCCC2)c2ccccc21 do in these assays?
VLA-4 inh: 22; MEKK3 PB1 HTS: 96; MEKK2wt PB1 HTS: 97; MEKK2mut PB1 HTS: -1

Results for COc1cc(/C=C/c2noc(-c3ccccc3O)n2)ccc1OC(C)=O ?
VLA-4 inh: -3; MEKK3 PB1 HTS: 129*; MEKK2wt PB1 HTS: 115; MEKK2mut PB1 HTS: 26; MEKK2wt confirm: 98; MEKK2mut-MEK5: -9; MEKK3 confirm: 96

What do the screens show for `NS(=O)(=O)c1ccc(CCNC(=O)C2CCCN2S(=O)(=O)c2cccc3nsnc23)cc1` (centres undefined)?
VLA-4 inh: 7; MEKK3 PB1 HTS: 99; MEKK2wt PB1 HTS: 97; MEKK2mut PB1 HTS: 1

Results for CN(C)CCCN(C(=O)c1ccc(S(=O)(=O)N(C)C2CCCCC2)cc1)c1nc2ccc(F)cc2s1 ?
VLA-4 inh: -3; MEKK3 PB1 HTS: 107; MEKK2wt PB1 HTS: 163*; MEKK2mut PB1 HTS: 28*; MEKK2wt confirm: 160; MEKK2mut-MEK5: 36; MEKK3 confirm: 104

Results for Cc1nn(CC(=O)O)c(C)c1[N+](=O)[O-] ?
VLA-4 inh: 3; MEKK3 PB1 HTS: 101; MEKK2wt PB1 HTS: 99; MEKK2mut PB1 HTS: -10

How did OCCNCc1cc(Br)ccc1OCc1ccc(Cl)cc1 do in these assays?
VLA-4 inh: 5

Results for CCCOc1ccc(NC(=O)CC2C(=O)N(CC)C(=S)N2CCCN2CCN(Cc3ccccc3)CC2)cc1 (centres undefined) ?
VLA-4 inh: 7; MEKK3 PB1 HTS: 103; MEKK2wt PB1 HTS: 155*; MEKK2mut PB1 HTS: 22; MEKK2wt confirm: 150; MEKK2mut-MEK5: 29; MEKK3 confirm: 109

How did OC(COc1cccc2ccccc12)CN1CCN(c2ccc(Cl)cc2)CC1 (centres undefined) do in these assays?
VLA-4 inh: -10; MEKK3 PB1 HTS: 102; MEKK2wt PB1 HTS: 144*!; MEKK2mut PB1 HTS: -2; MEKK2wt confirm: 113; MEKK2mut-MEK5: 8; MEKK3 confirm: 105

Bioassay records as filed in PubChem.
